A short description of test [1]: BSK_LPS_PGE2: BioMAP Diversity Plus: LPS Assay for Prostaglandin E2 (PGE2) Biomarker Activity (AID 2283082).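 On AC50: secreted prostaglandin E2 measured by ELISA in LPS-stimulated co-culture.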 To be noted: primary human HUVEC with PBMC; actives raise or lower the signal. The essentials:
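HUVEC plus human PBMC co-culture stimulated with LPS; secreted PGE2 quantified by ELISA 24 h after chemical dosing. Activity fitted bidirectionally against DMSO baseline; parallel SRB staining (0.1% SRB after 10% TCA fixation, 560 nm) flags overt cytotoxicity.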

Read-out in test [2]: Macrophage colony-stimulating factor (MCSF), CSF1 (gene 1435)
The experiment in a line: BSK_LPS_MCSF: BioMAP Diversity Plus: LPS Assay for Macrophage colony-stimulating factor (MCSF) Biomarker Activity (AID 2283083). The conditions noted are these: primary human HUVEC with PBMC; actives raise or lower the signal. The essentials: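 HUVEC + PBMC co-culture (human primary), 24 h post-dose; M-CSF by ELISA; gain/loss of signal fitted bidirectionally vs DMSO baseline.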

Read-out in test [3]: Tissue Factor, F3 (gene 2152)
The experiment in a line: BSK_LPS_TissueFactor: BioMAP Diversity Plus: LPS Assay for Tissue Factor Biomarker Activity (AID 2283084). The conditions noted are these: primary human HUVEC with PBMC; actives raise or lower the signal. The gist of the method: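 HUVEC/PBMC co-culture, LPS-activated; CD142 ELISA read 24 h post-dose; bidirectional curve fit vs DMSO negative control.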

Read-out in test [4]: Tumor necrosis factor (Homo sapiens) (UniProt P01375)
The experiment in a line: BSK_LPS_TNFa: BioMAP Diversity Plus: LPS Assay for Tumour Necrosis Factor alpha (TNFa) Biomarker Activity (AID 2283085). The conditions noted are these: primary human HUVEC with PBMC; actives raise or lower the signal. The essentials:
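Human umbilical vein endothelial cells co-cultured with PBMC and stimulated with LPS. TNFa was measured by ELISA 24 h after chemical dosing, fitted bidirectionally relative to DMSO.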

Read-out in test [5]: Vascular cell adhesion molecule 1 (VCAM1), VCAM1 (gene 7412)
The experiment in a line: BSK_LPS_VCAM1: BioMAP Diversity Plus: LPS Assay for Vascular cell adhesion molecule 1 (VCAM1) Biomarker Activity (AID 2283086). The conditions noted are these: primary human HUVEC with PBMC; actives raise or lower the signal. The essentials:
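Human umbilical vein endothelial cells co-cultured with PBMC and stimulated with LPS; VCAM-1 measured by ELISA 24 h after dosing. Bidirectional curve fitting against DMSO baseline; cytotoxicity tracked in parallel by SRB total-protein staining.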

Read-out in test [6]: CD38, CD38 (gene 952)
The experiment in a line: BSK_SAg_CD38: BioMAP Diversity Plus: SAg Assay for CD38 Biomarker Activity (AID 2283087). The conditions noted are these: primary human HUVEC with PBMC; actives raise or lower the signal. The gist of the method: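 Human HUVEC plus PBMC co-culture stimulated with superantigen; CD38 measured by ELISA 24 h after chemical dosing. Fluorescence read-out, bidirectional fit against DMSO; cytotoxicity tracked in parallel by SRB and Alamar Blue.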

Read-out in test [7]: CD40, CD40 (gene 958)
The experiment in a line: BSK_SAg_CD40: BioMAP Diversity Plus: SAg Assay for CD40 Biomarker Activity (AID 2283088). The conditions noted are these: primary human HUVEC with PBMC; actives raise or lower the signal. The essentials: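 HUVEC/PBMC co-culture, 24 h post-dose; CD40 by ELISA, fluorescence intensity; bidirectional fit vs DMSO negative control.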

Read-out in test [8]: CD69, CD69 (gene 969)
The experiment in a line: BSK_SAg_CD69: BioMAP Diversity Plus: SAg Assay for CD69 Biomarker Activity (AID 2283089).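 On AC50: cell surface CD69 protein quantified by ELISA with fluorescence detection.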 To be noted: primary human HUVEC with PBMC; actives raise or lower the signal. The essentials:
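Values derive from bidirectional fitting relative to DMSO vehicle. Cells: umbilical vein endothelium plus peripheral blood mononuclear cells, treated 24 h before fluorescent ELISA for CD69.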

Read-out in test [9]: Monocyte Chemoattractant Protein-1 (MCP1), CCL2 (gene 6347)
The experiment in a line: BSK_SAg_MCP1: BioMAP Diversity Plus: SAg Assay for Monocyte Chemoattractant Protein-1 (MCP1) Biomarker Activity (AID 2283090). The conditions noted are these: primary human HUVEC with PBMC; actives raise or lower the signal. The gist of the method: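 MCP-1 levels in the endothelial–PBMC SAg co-culture were quantified by ELISA at 24 h post-dosing; both increases and decreases versus DMSO scored. Cytotoxicity monitored by SRB total protein in parallel cultures.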

Read-out in test [10]: E-selectin (Homo sapiens) (UniProt P16581)
The experiment in a line: BSK_SAg_Eselectin: BioMAP Diversity Plus: SAg Assay for Eselectin Biomarker Activity (AID 2283091). The conditions noted are these: primary human HUVEC with PBMC; actives raise or lower the signal. The gist of the method:
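E-selectin ELISA readout at 24 h post-dosing in human umbilical vein endothelial cell/PBMC co-culture; gain or loss of signal fitted relative to DMSO baseline.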

Read-out in test [11]: Monokine induced gamma interferon (MIG), CXCL9 (gene 4283)
The experiment in a line: BSK_SAg_MIG: BioMAP Diversity Plus: SAg Assay for Monokine induced gamma interferon (MIG) Biomarker Activity (AID 2283092). To be noted: primary human HUVEC with PBMC; actives raise or lower the signal. The gist of the method:
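Values reflect bidirectional fitting of ELISA-measured MIG against DMSO vehicle, taken 24 h after dosing of a co-culture of human umbilical vein endothelial cells and peripheral blood mononuclear cells.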

Test [12] in a line: BSK_SAg_PBMCCytotoxicity: PBMC Cytotoxicity Assessment in the BioMAP Diversity Plus: SAg Assay (AID 2283093).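 Further: PBMC viability measured as Alamar Blue reduction fluorescence at 546/580 nm; fitted both ways against DMSO so a hit may be loss or gain of signal.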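 On AC50: PBMC superantigen activated with SEB plus TSST-1 one hour after compound addition.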 To be noted: primary human HUVEC with PBMC. The gist of the method: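 Human umbilical vein endothelial cells co-cultured with PBMC; PBMC (75,000/well) pre-treated with compound 1 h, then activated with SEB and TSST-1 (20 ng/mL final each) for 90 h. Alamar Blue added 6 h, fluorescence 546/580 nm; bidirectional fit versus DMSO.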

Read-out in test [13]: Interleukin-8 (IL8), CXCL8 (gene 3576)
The experiment in a line: BSK_SAg_IL8: BioMAP Diversity Plus: SAg Assay for Interleukin-8 (IL8) Biomarker Activity (AID 2283094). To be noted: primary human HUVEC with PBMC; actives raise or lower the signal. The gist of the method: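 Human umbilical vein endothelial cells co-cultured with PBMC, stimulated with superantigen; IL-8 measured by ELISA 24 h after chemical dosing. Bidirectional fitting versus DMSO; SRB staining in parallel cultures tracks cytotoxicity.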

Test [14] can be described thus: BSK_SAg_Proliferation: Cell Proliferation Assessment in the BioMAP Diversity Plus: SAg Assay (AID 2283095). To be noted: primary human HUVEC with PBMC. The gist of the method: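 Human umbilical vein endothelial cells co-cultured with PBMC; sulforhodamine B total-protein staining (0.1% SRB after 10% TCA fixation, absorbance 560 nm) at 96 h in sub-confluent culture. Fitted bidirectionally against DMSO.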

Test [15] in a line: BSK_SAg_SRB: Viability Assessment in the BioMAP Diversity Plus: SAg Assay (AID 2283096).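 Further: cells read one day after compound addition; hits may be either gain or loss of signal compared with DMSO.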 The conditions noted are these: primary human HUVEC with PBMC. The essentials:
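Endothelial/PBMC primary human co-culture; compound 24 h; fix 10% TCA, stain 0.1% SRB, A560; protein content as cytotoxicity proxy; bidirectional curve fit, DMSO = baseline.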

Values joined by “and” are separate entries in the source; they are usually repeats but may differ in a detail not shown here. Equal values may be shown once. The source holds several records for some structures; these can differ, active in one and inactive in another. Active and inactive are the calls of the source. How the source made its calls: active means hit-call score of the fitted dose curve at least 0.9, where 1 is the maximum; inactive means score below 0.9.

Sequence of Tumor necrosis factor (Homo sapiens) (P01375 whole entry, looked up): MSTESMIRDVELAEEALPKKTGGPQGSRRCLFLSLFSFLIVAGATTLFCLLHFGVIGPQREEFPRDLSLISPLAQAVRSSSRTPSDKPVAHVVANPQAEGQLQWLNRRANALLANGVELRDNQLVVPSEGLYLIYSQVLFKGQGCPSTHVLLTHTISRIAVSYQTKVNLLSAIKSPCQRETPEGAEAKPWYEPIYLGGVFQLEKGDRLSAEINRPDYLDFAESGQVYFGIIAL
Sequence of E-selectin (Homo sapiens) (P16581 whole entry, looked up): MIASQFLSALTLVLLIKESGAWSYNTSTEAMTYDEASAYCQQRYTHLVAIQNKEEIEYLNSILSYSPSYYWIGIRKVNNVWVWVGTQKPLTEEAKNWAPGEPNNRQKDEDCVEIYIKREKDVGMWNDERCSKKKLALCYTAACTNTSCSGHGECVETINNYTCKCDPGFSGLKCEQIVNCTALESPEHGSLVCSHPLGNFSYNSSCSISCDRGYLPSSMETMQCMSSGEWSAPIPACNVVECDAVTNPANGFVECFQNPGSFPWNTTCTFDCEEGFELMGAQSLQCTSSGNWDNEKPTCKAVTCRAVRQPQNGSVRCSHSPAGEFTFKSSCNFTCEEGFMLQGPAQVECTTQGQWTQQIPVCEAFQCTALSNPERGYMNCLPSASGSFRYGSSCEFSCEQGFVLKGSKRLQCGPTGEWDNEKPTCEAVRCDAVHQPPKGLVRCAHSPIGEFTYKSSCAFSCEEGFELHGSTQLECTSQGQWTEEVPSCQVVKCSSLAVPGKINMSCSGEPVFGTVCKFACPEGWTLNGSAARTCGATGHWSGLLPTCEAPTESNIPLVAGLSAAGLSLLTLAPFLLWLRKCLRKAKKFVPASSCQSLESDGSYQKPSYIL

For the molecule `COC(=O)c1ccccc1N`, the outcome in [1], in test [2], in test [3], in test [4], in test [5] and in test [6] was inactive. Further, the outcome in test [7], in test [8], in test [9], in test [10], in [11] and in test [12] was inactive. Moreover, the result in test [13], in [14] and in test [15] was inactive.

As to `CCC12COCN1COC2`, the outcome in test [1], in test [2], in [3], in test [4], in test [5] and in [6] was inactive. Further, the outcome in [7], in test [8], in test [9], in test [10], in test [11] and in test [12] was inactive. Besides, the result in test [13], in [14] and in test [15] was inactive.

As a reminder, the AC50 is the concentration at which the activity in the assay is half-maximal. In the case of `CCNS(=O)(=O)C(F)(F)C(F)(F)C(F)(F)C(F)(F)C(F)(F)C(F)(F)C(F)(F)C(F)(F)F`, the outcome in test [1], in test [2], in [3], in [4], in [5] and in [9] was inactive. Also, the result in [10], in [11], in test [12], in test [13] and in test [15] was inactive. Moreover, the AC50 was 49 µM (active) in test [2]; 1.1 µM (active) in [4]; 30 µM (active) in test [5]; 19.3 µM (active) and 48.6 µM (active) and 30 µM (active) in test [6]; 12.2 µM (active) and 36.6 µM (active) and 30.4 µM (active) in test [7]; 5.71 µM (active) and 24.7 µM (active) and 20.2 µM (active) in test [8]. Further, the AC50 in test [9] is 48.7 µM (active); in test [10], 30 µM (active); in test [11] it was 49.1 µM (active); in test [12], 48 µM (active); in test [13], 30 µM (active); in test [14], 19.3 µM (active) and 45 µM (active) and 23.6 µM (active). Besides, the AC50 in [15] was 43.3 µM (active) and 51.2 µM (active).

Turning to `CN(C)c1ccccc1`, the result in [1], in test [2], in [3], in [4], in [5] and in test [6] was inactive. Moreover, the result in test [7], in test [8], in test [9], in test [10], in [11] and in test [12] was inactive. Moreover, the result in test [13], in test [14] and in [15] was inactive.

For `CC(C)(O)c1cnn2c(-c3ccc(F)c(-c4c(F)cccc4C#N)c3)cnc2n1`, the AC50 in test [1] was 30.6 µM (active); in test [2] it was 20 µM (active); in test [4] it was 9.68 µM (active); in test [5], 20 µM (active); in test [7], 20 µM (active); in test [12], 7.8 µM (active). In addition, the AC50 in test [13] was 4.31 µM (active). The outcome in [3], in test [6], in [8], in test [9], in test [10] and in test [11] was inactive. Besides, the outcome in test [14] and in test [15] was inactive.

As for `Clc1ccc(C(c2ccc(Cl)cc2)C(Cl)Cl)cc1`, the AC50 was 28.5 µM (active) in test [1]; 25.6 µM (active) in test [2]; 37.8 µM (active) in test [3]; 31.7 µM (active) in test [4]; 30.5 µM (active) in test [5]; 29.3 µM (active) in [6]. Moreover, the AC50 is 26.2 µM (active) in test [7]; 29.9 µM (active) in test [8]; 34.2 µM (active) in test [9]; 28.9 µM (active) in test [10]; 35.6 µM (active) in test [11]; 14.3 µM (active) in test [12]. The half-maximal activity concentration (AC50) is 29 µM (active) in test [13], 11.4 µM (active) in test [14] and 29.5 µM (active) in [15].

With `CNC(=O)Oc1cccc2c1OC(C)(C)C2`, the result in test [1], in test [2], in [3], in test [4], in test [5] and in test [6] was inactive. The result in test [7], in test [8], in test [9], in [10], in test [11] and in [12] was inactive. The outcome in test [13], in test [14] and in test [15] was inactive.
